Reference: PubChem BioAssay AID1159580 (chemical genetic matrix, 2015)
Values joined by “and” are separate entries in the source; they are usually repeats but may differ in a detail not shown here. Equal entries are not always repeated. Screen size: about 5,500 compounds; about 2,000 (36%) were called active. Another 18% or so got no clear call; they are omitted. No stated cut-off is given here; in the data, active means normalized growth mostly below about 0.91 (no sharp cut-off); inconclusive means no clear call, values can overlap the other calls; inactive means mostly above about 0.92. This is one part of the list.

Test: chemical genetic growth profiling, strain panel (AID 1159580);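 further: tested at 20 µM; growth read once vehicle control cultures reached saturation at 30 °C; 1 = growth at the plate median or of vehicle wells; lower values mean less growth of the strain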
Details: S. cerevisiae deletion strains, growth OD

Measured: normalized growth

O=C(O)CCCCC1CCSS1 (configuration not stated)
inactive: locus YAL013W, strain DEP1, hits give low values 0.97 | locus YAL021C, strain ccr4, hits give low values 1 | locus YAL026C, strain drs2, hits give low values 0.94 | locus YAL030W, strain snc1, hits give low values 0.974 | locus YBL061C, strain skt5, hits give low values 0.979 | locus YBR009C, strain hhf1, hits give low values 0.933 | locus YBR021W, strain FUR4, hits give low values 0.987 | locus YBR023C, strain chs3, hits give low values 0.977 | locus YBR171W, strain sec66, hits give low values 0.934 | locus YBR229C, strain ROT2, hits give low values 0.953 | locus YBR231C, strain swc5, hits give low values 0.979 | locus YBR279W, strain paf1, hits give low values 0.978 | locus YCL011C, strain gbp2, hits give low values 0.959 | locus YCL016C, strain dcc1, hits give low values 0.983 | locus YCL029C, strain bik1, hits give low values 0.993 | locus YCL061C, strain MRC1, hits give low values 0.956 | locus YCL069W, strain vba3, hits give low values 0.973 | locus YCR088W, strain abp1, hits give low values 0.978 | locus YDL005C, strain med2, hits give low values 1.02 | locus YDL035C, strain GPR1, hits give low values 0.98 | locus YDL040C, strain nat1, hits give low values 0.976 | locus YDL074C, strain BRE1, hits give low values 0.99 | locus YDL101C, strain DUN1, hits give low values 0.978 | locus YDL134C, strain PPH21, hits give low values 0.974 | locus YDL185W, strain tfp1, hits give low values 0.942 | locus YDL192W, strain arf1, hits give low values 0.979 | locus YDR001C, strain nth1, hits give low values 0.971 | locus YDR069C, strain doa4, hits give low values 0.982 | locus YDR101C, strain arx1, hits give low values 0.996 | locus YDR137W, strain rgp1, hits give low values 0.883 | locus YDR150W, strain NUM1, hits give low values 0.958 | locus YDR159W, strain sac3, hits give low values 0.984 | locus YDR162C, strain NBP2, hits give low values 0.938 | locus YDR195W, strain ref2 0.994 | locus YDR297W, strain sur2, hits give low values 0.975 | locus YDR318W, strain mcm21, hits give low values 0.992 | locus YDR334W, strain swr1, hits give low values 0.978 | locus YDR335W, strain msn5, hits give low values 0.97 | locus YDR388W, hits give low values 0.985 | locus YDR392W, strain spt3, hits give low values 0.888 | locus YDR502C, strain sam2, hits give low values 0.975 | locus YEL003W, strain gim4, hits give low values 0.961 | locus YEL037C, strain rad23, hits give low values 0.976 | locus YEL061C, strain CIN8 (second series), hits give low values 0.968 | locus YEL061C, strain CIN8, hits give low values 0.975 | locus YER015W, strain faa2, hits give low values 0.985 | locus YER016W, strain bim1, hits give low values 0.983 | locus YER110C, hits give low values 0.961 | locus YER111C, strain swi4, hits give low values 0.963 | locus YER155C, strain BEM2 (second series), hits give low values 0.922 | locus YER155C, strain BEM2, hits give low values 0.989 | locus YER167W, strain BCK2, hits give low values 0.981 | locus YFR010W, strain ubp6, hits give low values 0.962 | locus YGL078C, strain dbp3, hits give low values 0.981 | locus YGL086W, strain mad1, hits give low values 0.97 | locus YGL167C, strain pmr1, hits give low values 0.95 | locus YGL173C, strain kem1, hits give low values 0.973 | locus YGL227W, strain vid30, hits give low values 0.965 | locus YGL240W, strain doc1, hits give low values 0.956 | locus YGL248W, strain PDE1, hits give low values 0.981 | locus YGL253W, strain hxk2, hits give low values 0.992 | locus YGR078C, strain PAC10, hits give low values 0.999 | locus YGR135W, strain pre9, hits give low values 0.982 | locus YGR229C, strain SMI1, hits give low values 1.01 | locus YGR252W, strain gcn5, hits give low values 0.873 | locus YHR013C, strain ard1, hits give low values 0.935 | locus YHR027C, strain rpn1, hits give low values 0.987 | locus YHR030C, strain SLT2, hits give low values 0.98 and 0.943 | locus YHR079C, strain IRE1 (second series), hits give low values 0.984 | locus YHR094C, strain hxt1, hits give low values 0.981 | locus YHR129C, strain ARP1, hits give low values 0.997 | locus YHR142W, strain chs7, hits give low values 1.02 | locus YHR200W, strain rpn10, hits give low values 0.991 | locus YIL066C, strain RNR3, hits give low values 0.985 | locus YIL073C, strain SPO22, hits give low values 0.978 | locus YIL125W, strain kgd1, hits give low values 0.99 | locus YIR030C, strain dcg1, hits give low values 0.978 | locus YJL092W, strain hpr5, hits give low values 0.972 | locus YJL095W, strain BCK1 (second series), hits give low values 0.975 | locus YJL095W, strain BCK1, hits give low values 1.03 and 0.902 | locus YJL115W, strain asf1, hits give low values 0.978 | locus YJL129C, strain trk1, hits give low values 0.91 | locus YJL134W, strain LCB3, hits give low values 0.977 | locus YJL154C, strain vps35, hits give low values 0.975 | locus YJL164C, strain tpk1, hits give low values 0.967 | locus YJL166W, strain qcr8, hits give low values 0.976 | locus YJL168C, strain set2, hits give low values 0.992 | locus YJL187C, strain SWE1 (second series), hits give low values 0.992 | locus YJL187C, strain SWE1, hits give low values 0.973 | locus YJR043C, strain POL32, hits give low values 1.01
active: locus YHR079C, strain IRE1, hits give low values 0.383 | locus YJR066W, strain TOR1, hits give low values 0.812
